Rows were chosen to be rich in hits. Some 3.7% of all compounds tested hit in one or more screens of this group.
IL-2 act: qHTS of IL-2 Activators; IL-2 activation reporter assay, cell-based qHTS; stimulated with anti-CD3/CD4/CD28 beads; in transgenic mouse T cells; activation, % (series mostly up to about 46 µM); 360,000 tested, 0.065% active; in the data active = activation above about 50%; inconclusive = mostly about 30% to 49%
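Unstimulated transgenic mouse T cells; 60-min compound exposure; bead-based TCR/CD4/CD28 stimulation; 18 h culture, 37 degrees C; dual fluorescence (EGFP, DsRed) plate cytometry.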
miR-21 act: qHTS Assay for Modulators of miRNAs and/orActivators of miR-21 | HeLa miR-21 FLuc reporter, luciferase, 48 h | 340,000 tested, under 10 active | Potency, µM (doses to about 38.3 µM), hits mostly activators;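 also: miR-21 action dims this reporter so a rising signal means less miR-21 action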
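HeLa cells endogenously expressing miR-21, stably carrying CMV-driven firefly luciferase with a downstream miR-21 binding site, 2000 cells/well. Titrations up to approximately 40 uM, 48 hours; luciferase luminescence read.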
ClpP mod: qHTS Assay for Activators of ClpP | ATP-dependent Clp protease proteolytic subunit (Bacillus subtilis (strain 168)), P80244 | purified B. subtilis ClpP, FRET peptide cleavage, 20 min | Potency, µM (top dose mostly 57.5 µM) | 340,000 tested, 1.9% active | AID 651965, 2013; active = well fitted falling curve with a large enough effect; inconclusive = small, poorly fitted or top-dose-only effect; inactive = no such curve, though single readings can be large or run the other way; also: the source files actives as falling curves though it sought activators and does not explain the sign; nearly all actives have a fitted effect of over 65% in size
Target sequence (P80244 whole entry, looked up): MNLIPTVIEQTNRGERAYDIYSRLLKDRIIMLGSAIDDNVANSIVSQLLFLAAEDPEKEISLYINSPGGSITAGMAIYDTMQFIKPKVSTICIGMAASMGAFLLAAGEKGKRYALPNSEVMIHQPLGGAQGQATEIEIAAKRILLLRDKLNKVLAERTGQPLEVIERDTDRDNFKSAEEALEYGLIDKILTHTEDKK
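Buffer: 100 mM Tris/HCl pH8, 100 mM KCl, 0.05% low protease BSA, 2.5% glycerol, 0.01% Tween-20. ClpP 10 microg/mL final; 20 min RT; delta FRET normalized to ADEP and DMSO controls.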
A549 viability: Nrf2 qHTS screen for inhibitors: counterscreen for cytotoxicity. A549 ARE-Fluc cells, CellTiter-Fluor viability, 18-24 h. Potency, µM (titrated, usually from 46 µM), most hits filed as inhibitors. 390,000 tested, 0.16% active. AID 504648, 2011
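A549 ARE_Fluc cells in 5% FBS OPTI-MEM were exposed to compounds in concentration-response for 18-24 h at 37 deg C. Viability was read by CellTiter-Fluor fluorescence (Ex 405/Em 525) after 30 min, before the luciferase read.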
Nrf2 ARE act: qHTS of Nrf2 Activators | AREc32 ARE-luciferase reporter (MCF7-derived line), luminescence, 24 h | Potency, µM (doses to about 46.1 µM), hits mostly activators | 410,000 tested, 0.31% active | AID 624171, 2012; also: nearly all actives have a fitted effect of over 65% in size
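Nrf2 activation is followed as ARE-luciferase induction in the AREc32 line after one day of compound treatment; luminescence is read with Steady-Glo.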
Nrf2 block: Nrf2 qHTS screen for inhibitors; 360,000 tested, 2.1% active; AID 504444, 2011; Potency, µM (doses to about 46 µM), hits mostly inhibitors; A549 ARE-Fluc reporter, luciferase luminescence, 18-24 h; also: nearly all actives have a fitted effect of over 60% in size
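A549 ARE_Fluc cells (5000/well, 5% FBS OPTI-MEM) pre-incubated 2 h, then treated with compounds 18-24 h at 37C/5% CO2 in concentration-response. CellTiter-Fluor viability read first; BugLite luciferase luminescence after 15 min at room temperature gives Nrf2 activity.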
ClpP inh valid: qHTS Assay for Activators of ClpP: Hit Validation of Inhibitors; Potency, µM (highest dose often 57.5 µM), hits mostly inhibitors; purified B. subtilis ClpP, FRET-FV substrate cleavage, 20 min; 470 tested, 40% active; shares compounds with ClpP mod; also: nearly all actives have a fitted effect of over 70% in size
Of the large screens only hits and unclear results are named; the others gave an inactive call (follow-up assays come after a bar, where shown). Unless noted, calls follow the shape of the dose curve; as a rule, active = well fitted curve in the direction sought with a large enough effect; inconclusive = small, poorly fitted or top-dose-only effect, or another doubt; inactive = no such curve, though single readings can be large; an effect the other way counts as inactive or inconclusive.

c1ccc(C2Nc3ccccc3Oc3ccccc32)cc1 (stereo unspecified)	none
COc1ccc(NC(=O)[C@@H]2CC=C[C@@H]3CCN(C4CC4)C(=O)[C@@H]32)cc1	none (no result: IL-2 act, miR-21 act, A549 viability, Nrf2 ARE act, Nrf2 block)
Cc1ccccc1Nc1c(-c2cc(Br)ccc2F)nc2ccccn12	ClpP mod 4.47µM (no result: IL-2 act) | ClpP inh valid inactive
COc1cc(-c2nc(-c3ccccc3)c(-c3ccc(F)cc3)[nH]2)cc2c1OCO2	ClpP mod 10µM | ClpP inh valid 21.7µM
COc1ccccc1C(=O)NCc1ccc2c(c1)CCN2C(=O)c1ccncc1	ClpP mod inconclusive (no result: IL-2 act, Nrf2 block)
O=C1NC(=S)SC1=Cc1ccc2c(c1)OCO2	A549 viability inconclusive, Nrf2 block inconclusive (no result: miR-21 act, ClpP mod)
COc1ccccc1NC(=O)Cn1c(=O)n(Cc2cccs2)c(=O)c2cccnc21	ClpP mod inconclusive (no result: IL-2 act)
CN(Cc1ccccc1)C(=O)c1cc(-c2cccc(Cl)c2)on1	none (no result: IL-2 act)
Cc1ccccc1NC(=O)N1CCCC(c2nc(-c3ccc(F)cc3)no2)C1 (stereo unspecified)	none
O=C(Nc1nc2nccc(-c3ccccc3)n2n1)c1ccccc1	none (no result: ClpP mod)
CCOC(=O)N1CCN(C(=O)c2ccc(S(=O)(=O)Nc3ccc(C)cc3)cc2)CC1	Nrf2 block 10µM (no result: miR-21 act) | ClpP inh valid inactive
Cc1nn(C)c(C)c1CN(C)C(=O)c1cnn2c1NC(c1ccccc1)CC2C(F)(F)F (stereo unspecified)	Nrf2 block inconclusive
Cc1ccc(SCc2cc(=O)[nH]c(/N=C(\N)Nc3ccccc3Sc3ccccc3)n2)cc1	none
COc1cccc(NC(=O)Cn2c(-c3cncs3)nc3ccccc32)c1	ClpP mod 8.9µM (no result: Nrf2 block) | ClpP inh valid inactive
COc1ccc(CNC(=O)CCNS(=O)(=O)c2ccc3c(c2)CCCC(=O)N3)cc1	none (no result: IL-2 act)
CCCCC(=O)Nc1cc2nn(-c3ccc(OC)cc3)nc2cc1C	ClpP mod 1µM, Nrf2 block inconclusive | ClpP inh valid 24µM
Cc1ccc(C)c(NC(=O)C(OC(=O)c2cnc(C)cn2)c2ccccc2)c1 (stereo unspecified)	none (no result: miR-21 act) | ClpP inh valid inactive
Cc1ccnc(NC(=O)c2ccc(OCc3c(C)noc3C)cc2)c1	none (no result: miR-21 act) | ClpP inh valid inactive
FC(F)(F)c1cccc(N2CCN(c3nc4ccccc4n4cnnc34)CC2)c1	ClpP mod inconclusive, Nrf2 block inconclusive (no result: IL-2 act)
COc1ccc(Br)cc1CNC(=O)c1cnc2sc(N3CCCCCC3)nn2c1=O	ClpP mod 8.9µM (no result: IL-2 act) | ClpP inh valid inactive
Fc1cc2nc(-c3ccncc3)[nH]c2cc1F	ClpP mod 3.2µM | ClpP inh valid 17µM
O=C1Nc2ccc(Cl)cc2C12Nc1ccccc1-c1nnc(SCc3ccccc3F)nc1O2 (stereo unspecified)	none
Cc1cc(N2CCCCC2)nc2ccc(NC(=O)c3ccc(F)cc3)cc12	Nrf2 block inconclusive (no result: IL-2 act) | ClpP inh valid inactive
O=C(O)c1cccc(CSc2nnc(COc3ccccc3)o2)c1	none (no result: Nrf2 block)
COc1ccc(-c2cc3nc(-c4ccccc4)cc(N4CCC5(CC4)OCCO5)n3n2)cc1	ClpP mod 7.08µM, Nrf2 block inconclusive | ClpP inh valid 4.85µM
COc1ccc(NS(=O)(=O)c2ccc(C)c(C(=O)NNC(=O)c3ccccc3O)c2)cc1	none (no result: miR-21 act) | ClpP inh valid inactive
CC1=C(c2ccc(C(C)C)cc2)S(=O)(=O)NC1=NCc1ccc(OC(C)C)cc1	none (no result: IL-2 act)
Cc1cccc(C)c1NC(=O)C(c1ccc(-c2ccccc2)cc1)n1c(=O)c(-c2cc3ccccc3[nH]2)nc2ccccc21 (stereo unspecified)	none (no result: miR-21 act, A549 viability, Nrf2 ARE act, Nrf2 block) | ClpP inh valid inactive
COC(=O)c1ccc(NC(=O)CSc2nccn2Cc2ccc(Cl)cc2)cc1	none (no result: IL-2 act, Nrf2 block)
Oc1ccc(/C=C/c2ccc(/C=C/c3ccc(O)cc3)c(Br)c2)cc1	none (no result: IL-2 act, miR-21 act, ClpP mod, A549 viability, Nrf2 ARE act, Nrf2 block) | ClpP inh valid inactive
Cc1cc(CN2CCOCC2)c(O)c(C2(C)CCCCC2)c1	none (no result: Nrf2 block)
CC1CCCN(c2ncnc3c2nc2n3CCCCC2)C1 (stereo unspecified)	Nrf2 block inconclusive (no result: IL-2 act)
Cc1ccc(Nc2c(-c3ccc(Br)o3)nc3ccccn23)cc1	ClpP mod 8.91µM (no result: IL-2 act) | ClpP inh valid inconclusive
Cc1ccc(-c2cc3nc(-c4ccccc4)cc(N4CCOCC4)n3n2)cc1	ClpP mod 8.91µM | ClpP inh valid 34.3µM
Cc1ccc2[nH]c3c(=O)n(CCN4CCNCC4)cnc3c2c1	ClpP mod 8.9µM | ClpP inh valid 22µM
CCc1sc(Nc2cccc(Cl)c2C)nc1-c1cc2cccc(OC)c2oc1=O	none (no result: IL-2 act, Nrf2 block)
Cc1cc(=O)oc2c(C)c(OC(=O)c3ccco3)ccc12	none (no result: miR-21 act) | ClpP inh valid inactive
Cc1ccc(Cl)cc1N1CCN(C(=O)c2cc(S(=O)(=O)N3CCCC3)cn2C)CC1	none (no result: IL-2 act)
COc1ccc(CNS(=O)(=O)c2ccc3c(c2)CC(C)N3C(=O)C2CC2)cc1 (stereo unspecified)	Nrf2 block inconclusive
Cc1cccc(-c2cc3nc4c(c(N5CCCC(O)C5)n3n2)CCC4)c1 (stereo unspecified)	Nrf2 block inconclusive
CC(=O)Nc1ccc(-c2cc(C(=O)O)c3ccccc3n2)cc1	Nrf2 block inconclusive
CCCNC(=O)c1ccc(C2SCC(=O)N2Cc2ccccc2)cc1 (stereo unspecified)	ClpP mod 2.51µM | ClpP inh valid inactive
CCN(CC)C(=O)c1c2c(nc3ccccc13)-c1ccccc1CC2	ClpP mod 8.91µM | ClpP inh valid 21.7µM
COc1ccc(S(=O)(=O)N2CCCC2C(=O)Nc2nc3c(s2)CCCC3)cc1 (stereo unspecified)	ClpP mod 6.3µM (no result: Nrf2 block) | ClpP inh valid inactive
O=C1S/C(=C\c2ccc(O)c([N+](=O)[O-])c2)C(=O)N1c1ccccc1Cl	A549 viability inconclusive, Nrf2 block inconclusive
